Bioassay records: PubChem BioAssay, National Center for Advancing Translational Sciences (NCATS)
HCV inhibitor: inhibitors of hepatitis C virus infection; hit rate 3.4% among 340,000; Huh7.5.1 HCVcc-Cre infection, luciferase reporter, 44 h; Potency, µM (highest dose often 41.8 µM), for inactives: top-dose activity change, negative = inhibition, most hits filed as inhibitors; AID 651820
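Antiviral activity was scored by luciferase reporter output from cells infected with HCVcc-Cre (~0.5 moi) in presence of compound, 44 h infection period, cells seeded 1,000/well 4 h prior.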
Pf growth 96h: inhibits malaria parasite growth, 96 h | hit rate 6.9% among 320,000 | Potency, µM (titrated, usually from 28.7 µM), for the others: at the top dose activity change, negative = inhibition, usual class: inhibitors | AID 504834 | P. falciparum luciferase reporter growth, 96 h
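Parasite growth measured via integrated firefly luciferase reporter in P. falciparum. Infected erythrocytes at 2% hematocrit, 0.05% parasitemia final were treated 96 hours at 37 C under 5% CO2, and luminescence was read.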
AmpC inh no detg: AmpC beta-lactamase inhibition without detergent. P00811. AmpC nitrocefin hydrolysis, absorbance 480 nm, 0.0001% Triton. Potency, µM (highest dose often 57.1 µM), for the others: at the highest dose activity change, negative = inhibition, hits mostly inhibitors. hit rate 0.52% among 330,000;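 also: plate controls were no compound for no effect and no enzyme for full effect; nearly all actives have a fitted effect of over 20% in size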
Target sequence (P00811 whole entry, looked up): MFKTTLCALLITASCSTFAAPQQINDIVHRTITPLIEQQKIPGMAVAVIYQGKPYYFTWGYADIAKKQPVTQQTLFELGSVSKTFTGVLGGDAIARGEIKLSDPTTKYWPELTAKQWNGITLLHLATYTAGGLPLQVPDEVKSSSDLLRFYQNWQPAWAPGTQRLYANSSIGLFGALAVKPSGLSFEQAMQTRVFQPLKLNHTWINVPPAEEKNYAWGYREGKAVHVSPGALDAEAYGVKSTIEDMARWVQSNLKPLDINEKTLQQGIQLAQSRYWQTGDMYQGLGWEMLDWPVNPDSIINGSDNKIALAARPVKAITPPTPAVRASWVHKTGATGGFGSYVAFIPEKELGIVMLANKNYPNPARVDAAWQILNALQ
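20 mM phosphate pH 7.0 + 0.01% (detergent screen) or 0.0001% Triton X-100; 5.3 nM AmpC reagent; cpd preinc 15 min RT; nitrocefin (800 uM stock) to start; A480 q20 s × 4 min; Activity was normalised to no-enzyme and no-compound control wells.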
AMA1-RON2 inh: AMA1-RON2 (P. falciparum) interaction inhibition; Potency, µM (top dose mostly 58.2 µM), for the others: top-dose activity change, negative = inhibition, actives largely listed as inhibitors; AID 720542; hit rate 0.2% among 360,000; AlphaScreen AMA1-biotinylated RON2 peptide binding;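 also: 0% = vehicle wells and -100% = peptide control; nearly all actives have a fitted effect of over 45% in size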
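AMA1 (3D7) with his tag at 25 nM final met compounds first, then biotinylated RON2 peptide at 25 nM; detection used donor plus acceptor beads, 10 µg/mL apiece, read by AlphaScreen after 30 min at room temperature.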
Pf growth 48h: P. falciparum growth inhibition at 48 hours (one generation); P. falciparum luciferase growth in erythrocytes, 48 h; AID 504832; hit rate 5.9% among 310,000; Potency, µM (series often up to 28.7 µM), inactives show top-dose activity change, negative = inhibition, most hits filed as inhibitors
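Cell-based growth assay: transgenic P. falciparum expressing firefly luciferase, cultured in red cells within RPMI 1640 containing 0.5% w/v Albumax, 24 mM bicarbonate and gentamycin. A drop in luciferase activity indicates inhibition.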
AmpC detergent: inhibitors of E. coli AmpC beta-lactamase with detergent. Potency, µM (doses to about 114 µM), inactives show at the top dose activity change, negative = inhibition, hits mostly inhibitors. AmpC hydrolysis of nitrocefin, absorbance 480 nm, 0.01% Triton. AID 485294. hit rate 0.041% among 370,000. P00811;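 also: 0% = no-compound wells and -100% = no-enzyme wells; nearly all actives have a fitted effect of over 25% in size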
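20 mM phosphate pH 7.0 + 0.01% (detergent screen) or 0.0001% Triton X-100; 5.3 nM AmpC reagent; cpd preinc 15 min RT; nitrocefin (800 uM stock) to start; A480 q20 s × 4 min; Activity was normalised to no-enzyme and no-compound control wells.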
Starred values were filed as active, the others as inactive; [ ] = dose if it differs, or a comment. This is a sample that favours compounds with a hit; in the whole collection about 11% have one here. Calls follow the shape of the dose curve; as a rule, active = well fitted curve in the direction sought with a large enough effect; inconclusive = small, poorly fitted or top-dose-only effect, or another doubt; inactive = no such curve, though single readings can be large; an effect the other way counts as inactive or inconclusive. Unless noted, % is scaled to controls: 0 for no effect and ±100 for the full control effect; potency is read from the fitted curve at half-maximal effect.

For COc1ccc(-n2nc(C(=O)NCC(=O)Nc3cc(OC)c(OC)c(OC)c3)c3ccccc3c2=O)cc1Cl the results were HCV inhibitor inconclusive, Pf growth 96h 11.2%, AmpC inh no detg 106.7%, AMA1-RON2 inh -11.3%, Pf growth 48h inconclusive and AmpC detergent -8.1%.
`Cn1c(-c2ccc(Cl)cc2)cnc1NCc1cc2c(cc1[N+](=O)[O-])OCO2` gave HCV inhibitor inconclusive, Pf growth 96h 56.6%, AmpC inh no detg -34.5%, AMA1-RON2 inh inconclusive, Pf growth 48h inconclusive and AmpC detergent -12.8%.
Screening COc1cc(C2NC(=O)NC(C)=C2C(=O)OC2CCCC(C)C2)ccc1O (stereo not drawn) returned HCV inhibitor 9.6%, AmpC inh no detg inconclusive, AMA1-RON2 inh -9.9%, Pf growth 48h 10.4µM* and AmpC detergent -1.0%.
For CC1(C)C2CC=C(/C=N/n3cnnc3)C1C2 (stereo not drawn) the results were HCV inhibitor 12.4%, Pf growth 96h 10.5%, AmpC inh no detg -11.7%, AMA1-RON2 inh 3.6%, Pf growth 48h 9.9% and AmpC detergent 2.3%.
Screening CNc1ccc(/C=C/C(=O)c2ccc(C)cc2)cc1[N+](=O)[O-] returned HCV inhibitor -19.1%, Pf growth 96h 11.7µM*, AmpC inh no detg -14.1%, AMA1-RON2 inh -27.1%, Pf growth 48h 9.2% and AmpC detergent 3.1%.
Screening CC(=O)c1cccc(NC(=O)c2c(F)c(F)c(F)c(F)c2F)c1 returned HCV inhibitor inconclusive, AmpC inh no detg 3.6%, AMA1-RON2 inh 40.7%, Pf growth 48h inconclusive and AmpC detergent -7.4%.
Screening O=S(=O)(c1ccc(Cl)cc1)N1CCN(C(=S)Nc2ccc(F)c(Cl)c2)CC1 returned HCV inhibitor -1.2%, Pf growth 96h 0.5%, AmpC inh no detg -31.4%, AMA1-RON2 inh -4.9%[11.6 µM], Pf growth 48h 0.657µM* and AmpC detergent -9.3%.
For CC1CCCN(CCCNC(=O)c2cc3c(Cl)nc4ccccc4c3s2)C1 (stereo not drawn) the results were HCV inhibitor 12.6µM*, Pf growth 96h inconclusive, AmpC inh no detg 76.4%, AMA1-RON2 inh -17.6%, Pf growth 48h inconclusive and AmpC detergent -4.1%.
`Cc1ccc(C)c(NS(=O)(=O)c2ccc(NC(=O)c3ccco3)cc2)c1` gave HCV inhibitor -25.1%, Pf growth 96h 11.7µM*, AmpC inh no detg -31.2%, AMA1-RON2 inh 22.7%, Pf growth 48h 10.4µM* and AmpC detergent inconclusive.
For COc1ccc(C(=O)Nc2nc(-c3ccc([N+](=O)[O-])cc3)c(-c3ccccc3)s2)cc1 the results were HCV inhibitor 6.31µM* and AMA1-RON2 inh -1.0%.
For COc1cc(N2CCCC2)c(OC)cc1/C=C(/C#N)c1ccc(Br)cc1 the results were HCV inhibitor -3.7%, Pf growth 96h inconclusive, AmpC inh no detg -15.0%, AMA1-RON2 inh 22.2% and AmpC detergent 1.0%.
For Cc1sc(NC(=O)CN2CCCC2)nc1-c1ccc2c(c1)CCN2C(=O)c1cccc(F)c1 the results were HCV inhibitor inconclusive, Pf growth 96h 2.6%, AmpC inh no detg 105.5%, AMA1-RON2 inh 6.6%, Pf growth 48h inconclusive and AmpC detergent inconclusive.
`Cc1ccc(C2=NN=C(NC(=O)CSc3nc(C)cc(C)n3)SC2)cc1` gave HCV inhibitor inconclusive, Pf growth 96h -5.3%, AmpC inh no detg 30.3%, Pf growth 48h inconclusive and AmpC detergent 5.8%.
For Cc1ccc(S(=O)(=O)N2CCOCC2)cc1C(=O)Nc1nc(-c2cccnc2)cs1 the results were HCV inhibitor -15.2%, Pf growth 96h -9.4%, AmpC inh no detg -10.9%, AMA1-RON2 inh -3.3%, Pf growth 48h 9.28µM* and AmpC detergent 0.1%.
Screening Cc1ccc2oc(=O)c3cc(C(=O)N4CCN(c5ccccc5F)CC4)sc3c2c1 returned AmpC detergent -10.9%.
Screening COc1ccc(-c2nc(C#N)c(NCCCN3CCOCC3)o2)cc1 returned HCV inhibitor 14.2%, Pf growth 96h -10.1%, AmpC inh no detg 28.2µM*, AMA1-RON2 inh 25.7%, Pf growth 48h 33.0% and AmpC detergent 5.4%.
COc1ccc2nc(NC(=O)C3CCCN(S(=O)(=O)c4cccc5nonc45)C3)sc2c1 (stereo not drawn) was read as HCV inhibitor inconclusive, Pf growth 96h 87.6%, AmpC inh no detg -11.4%, AMA1-RON2 inh -1.2%, Pf growth 48h 13.1µM* and AmpC detergent -10.7%.
